The nature of assay [1]: Nuclear factor erythroid 2-related factor 2/antioxidant responsive element (Nrf2/ARE) small molecule agonists: qHTS cell viability counter screen in human keratinocytes (AID 1919968; active means well fitted curve in the direction sought with a large enough effect in the repeat runs; an effect the other way counts as inactive or inconclusive; further: nearly all actives have a fitted effect of over 55% in size). In a few lines:
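KeratinoSens cells (HaCaT keratinocytes stably carrying an ARE-luciferase reporter) were seeded at 1,500 cells/well and rested 5 h at 37 C/5% CO2. They were then exposed to compounds in DMSO for 23 h. Viability was read by CellTiter-Fluor fluorescence after 1 h.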
A general note: Quantitative high-throughput screening tests each substance at several concentrations.

The nature of assay [2]: Nuclear factor erythroid 2-related factor 2/antioxidant responsive element (Nrf2/ARE) small molecule agonists: luciferase reporter gene qHTS assay in human keratinocytes (AID 1919969; further: nearly all actives have a fitted effect of over 35% in size; further: potency means the concentration at half of the fitted maximal effect). (In a reporter assay the amount or activity of a reporter protein is the signal.)
In assay [3] the target is Gonadotropin-releasing hormone receptor (Homo sapiens) (UniProt P30968). Description: Human gonadotropin-releasing hormone receptor (GnRHR) small molecule agonists, calcium flux assay in GnRHR-HEK293 cells (AID 1920063). Further: nearly all actives have a fitted effect of over 35% in size. The gist of the method: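 HEK293 cells stably expressing human GnRHR were plated 18 h at 37 °C, loaded with calcium dye 1 h at 37 °C, then given compound in agonist mode; fluorescence (Ex/Em 480/540) read kinetically for 3 min at 1 s intervals.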
Gonadotropin-releasing hormone receptor (Homo sapiens), sequence (P30968 whole entry, looked up): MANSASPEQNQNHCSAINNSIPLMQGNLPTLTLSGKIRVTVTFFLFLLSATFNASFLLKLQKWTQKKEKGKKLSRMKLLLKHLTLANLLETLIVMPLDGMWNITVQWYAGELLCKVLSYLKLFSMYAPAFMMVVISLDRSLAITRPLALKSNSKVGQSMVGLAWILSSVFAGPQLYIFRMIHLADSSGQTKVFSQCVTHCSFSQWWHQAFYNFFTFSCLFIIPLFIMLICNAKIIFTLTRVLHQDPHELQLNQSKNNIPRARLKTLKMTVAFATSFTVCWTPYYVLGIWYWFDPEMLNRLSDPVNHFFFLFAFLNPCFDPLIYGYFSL

Assay [4] has as its target KiSS-1 receptor (Homo sapiens) (UniProt Q969F8). Description: Human kisspeptin (KISS1R) small molecule agonists, calcium flux assay in KISS1R-HEK293 cells (AID 1920064; active means well fitted curve in the direction sought with a large enough effect in the repeat runs; an effect the other way counts as inactive or inconclusive). In a few lines: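 HEK293 cells stably expressing human KISS1R were plated 18 h at 37 °C, loaded with calcium dye for 1 h at 37 °C, then given compound by pin tool. Fluorescence (Ex/Em 480/540) was read kinetically for 3 min.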
For orientation: Calcium flux is commonly read through the fluorescence of an indicator in the cells.

A short description of assay [5]: G protein-coupled receptor (GPCR) small molecule agonists, calcium flux assay: HEK293 wild type cell line counter screen (AID 1920065). The gist of the method:
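Cells were plated and cultured 18 h at 37 C/5% CO2, then loaded with calcium dye for 1 h at 37 C. Compounds in DMSO were pin-transferred in agonist mode, and fluorescence (Ex/Em 480/540) was read kinetically for 3 min at 1 s intervals.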

The nature of assay [6]: p53 small molecule agonists, cell-based qHTS assay with human liver microsomes (AID 1963577).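 Further: p53 response element beta-lactamase reporter cells with liver microsomes plus NADPH.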 In a few lines: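 With metabolic activation: human liver microsomes (0.5 mg/mL final) plus NADPH (0.5 mg/mL final) added alongside compounds to p53RE-bla cells; 16 h 37 C exposure; beta-lactamase read by LiveBLAzer fluorescence.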
A short description of assay [7]: p53 small molecule agonists, cell-based qHTS assay with rat liver microsomes (AID 1963578). In a few lines: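 Metabolic activation by rat liver microsomes and NADPH, each 0.5 mg/mL final, added right after compounds to p53RE-bla reporter cells (4,000/well, plated 5 h earlier). 16 h at 37 C, then LiveBLAzer substrate for 2 h at room temperature in the dark; fluorescence read-out.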

Assay [8] is described as follows: p53 small molecule agonists, cell-based qHTS assay with human liver microsomes: qHTS cell viability counter screen (AID 1963579). Further: nearly all actives have a fitted effect of over 45% in size. Further: potency means the concentration at half of the fitted maximal effect. In a few lines: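 Metabolic activation used human liver microsomes and NADPH, both 0.5 mg/mL final, over 16 hours at 37 C on p53RE-bla cells (4,000/well). Cytotoxicity measured by CellTiter-Glo luminescence, 30 min at room temperature.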

A short description of assay [9]: p53 small molecule agonists, cell-based qHTS assay with rat liver microsomes: qHTS cell viability counter screen (AID 1963580). Further: nearly all actives have a fitted effect of over 45% in size. In a few lines:
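HCT-116 p53RE-bla, 4,000 cells/well, 5 h pre-incubation; cpd + rat liver microsomes 0.5 mg/mL + NADPH 0.5 mg/mL (final); 16 h, 37 C; CellTiter-Glo, 30 min RT; luminescence.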

The nature of assay [10]: p53 small molecule agonists, cell-based qHTS assay (AID 1963582; active means well fitted activation curve with a large enough effect in the signal ratio in the repeat runs, not every such curve was filed as active; the % refers to the signal ratio). The gist of the method: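 p53RE-bla beta-lactamase reporter cells rested 5 h at 37 C/5% CO2, then received compounds in DMSO by pin transfer and were incubated 16 h at 37 C. LiveBLAzer B/G FRET substrate was loaded for 2 h at room temperature before fluorescence reading.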
Assay [11] deals with 5-hydroxytryptamine receptor 2A (Homo sapiens) (UniProt P28223). Description: 5-hydroxytryptamine receptor 2A (HTR2A) small molecule antagonists, cell-based qHTS assay (AID 1963586). Further: nearly all actives have a fitted effect of over 45% in size. The gist of the method:
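Antagonist-mode intracellular calcium assay: DOI (4 nM) added after 5 min compound pre-incubation at room temperature to dye-loaded HTR2A-CHO cells. Fluorescence followed for 3 min, sampled every second.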

Assay [12] shares this target. Put plainly: 5-hydroxytryptamine receptor 2A (HTR2A) small molecule agonists, cell-based qHTS assay (AID 1963587). Further: nearly all actives have a fitted effect of over 30% in size. Further: potency means the concentration at half of the fitted maximal effect. The gist of the method: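 Kinetic calcium-flux fluorescence (2 min, 1 sec intervals) after compound addition in agonist mode. HTR2A-CHO cells were cultured 18 h, then dye-loaded 1 h at 37 C.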
In assay [13] the target is Muscarinic acetylcholine receptor M1 (Homo sapiens) (UniProt P11229). Put plainly: Cholinergic receptor muscarinic 1 (CHRM1) small molecule antagonists, cell-based qHTS assay (AID 1963588). Further: nearly all actives have a fitted effect of over 40% in size. The gist of the method: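 CHRM1-CHO calcium-flux assay, antagonist mode. Cells were seeded 18 h, dye-loaded 1 h at 37 C and given compound for 5 min at RT, then acetylcholine was added at 50nM. FDSS fluorescence was read 3 min; 15 concentrations, three runs.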
Muscarinic acetylcholine receptor M1 (Homo sapiens), sequence (P11229 whole entry, looked up): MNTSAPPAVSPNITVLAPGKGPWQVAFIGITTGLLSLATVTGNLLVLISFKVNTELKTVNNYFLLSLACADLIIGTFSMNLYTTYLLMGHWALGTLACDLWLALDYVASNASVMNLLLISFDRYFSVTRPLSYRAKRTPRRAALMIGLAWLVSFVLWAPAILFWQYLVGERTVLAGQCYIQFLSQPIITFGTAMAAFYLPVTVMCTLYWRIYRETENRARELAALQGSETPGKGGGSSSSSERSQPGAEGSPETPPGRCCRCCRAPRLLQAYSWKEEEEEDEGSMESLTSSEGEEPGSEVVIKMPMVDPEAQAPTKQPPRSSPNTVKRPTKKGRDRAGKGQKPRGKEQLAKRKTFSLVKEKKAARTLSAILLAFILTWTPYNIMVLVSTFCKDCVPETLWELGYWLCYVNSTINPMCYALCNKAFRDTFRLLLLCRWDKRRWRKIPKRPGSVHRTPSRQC

For assay [14] the target is unchanged. Description: Cholinergic receptor muscarinic 1 (CHRM1) small molecule agonists, cell-based qHTS assay (AID 1963589). Further: nearly all actives have a fitted effect of over 35% in size. In a few lines:
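CHO cells stably expressing human CHRM1, seeded 18 h at 37 C/5% CO2, dye-loaded 1 h at 37 C, then given compound in agonist mode; intracellular calcium fluorescence read kinetically at 1 s intervals. Fifteen concentrations, three independent runs.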

A short description of assay [15]: cAMP Responsive Elements (CRE) small molecule agonists, cell-based qHTS assay (AID 1963590). The gist of the method:
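CRE-bla HEK 293T cells in DMEM with 10% dialyzed FBS, NEAA, pyruvate and 25 mM HEPES were plated 18 h at 37 C/5% CO2, then exposed to compounds in DMSO for 3 h before LiveBLAzer B/G FRET substrate addition.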

A short description of assay [16]: cAMP Responsive Elements (CRE) small molecule antagonists, cell-based qHTS assay (AID 1963591; active means well fitted inhibition curve with a large enough effect in the signal ratio in the repeat runs, not every such curve was filed as active; the % refers to the signal ratio). The gist of the method:
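CRE-bla HEK293T cells were plated 18 h at 37 °C/5% CO2, pinned with compound in DMSO, then stimulated with NKH477 at 0.25 uM final for 3 h. LiveBLAzer B/G FRET substrate was added and plates incubated 2 h at room temperature.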

The target of assay [17] is Beta-2 adrenergic receptor (Homo sapiens) (UniProt P07550). Description: Adrenergic beta2 receptor (ADRB2) small molecule agonists, cell-based qHTS assay (AID 1963593).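 Further: CHO cells stably overexpressing human ADRB2.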 In a few lines: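 CHO cells stably over-expressing ADRB2 were plated overnight at 37C, then dosed with compounds plus a stimulation mix containing 100uM IBMX and 25uM Ro-20-1724 for 0.5hr at room temperature. cAMP was measured by HTRF competition, 1hr.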
Beta-2 adrenergic receptor (Homo sapiens), sequence (P07550 whole entry, looked up): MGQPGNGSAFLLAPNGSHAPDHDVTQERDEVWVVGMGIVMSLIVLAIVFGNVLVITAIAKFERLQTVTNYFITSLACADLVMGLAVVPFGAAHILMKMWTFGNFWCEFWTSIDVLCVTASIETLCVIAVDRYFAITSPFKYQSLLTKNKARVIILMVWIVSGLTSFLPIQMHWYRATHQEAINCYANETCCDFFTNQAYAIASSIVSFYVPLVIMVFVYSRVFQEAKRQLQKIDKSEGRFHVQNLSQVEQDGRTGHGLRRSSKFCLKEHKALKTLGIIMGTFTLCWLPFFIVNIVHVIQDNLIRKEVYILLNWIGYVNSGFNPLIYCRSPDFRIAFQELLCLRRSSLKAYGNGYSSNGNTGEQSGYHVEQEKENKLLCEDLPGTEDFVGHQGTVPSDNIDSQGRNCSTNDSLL

The target of assay [18] is D(2) dopamine receptor (Homo sapiens) (UniProt P14416). Put plainly: Dopamine D2 receptor (DRD2) small molecule agonists, cell-based qHTS assay (AID 1963594). Further: nearly all actives have a fitted effect of over 35% in size. The gist of the method:
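cAMP accumulation in DRD2-HEK293 cells measured by HTRF after 1 h detection; compounds added 10 min before NKH477 (200nM […]) forskolin-analogue stimulation, 30 min at room temperature, with Ro20-1724 present at 0.1 mM final.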

Assay [19] has the same target. Put plainly: Dopamine D2 receptor (DRD2) small molecule antagonists, cell-based qHTS assay (AID 1963595; active means well fitted inhibition curve with a large enough effect in the signal ratio in the repeat runs, with a control signal flat; the % refers to the signal ratio). The gist of the method:
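HEK293 cells stably expressing DRD2, preincubated with 0.1 mM Ro20-1724 and compounds 10 min, were stimulated with 200 nM NKH477 plus 12 nM quinpirole for 30 min at room temperature; cAMP measured by HTRF (665/620 nm).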

In assay [20] the target is Beta-2 adrenergic receptor (Homo sapiens) (UniProt P07550). Put plainly: Adrenergic beta2 receptor (ADRB2) small molecule antagonists, cell-based qHTS assay (AID 1963592). Further: series mostly up to about 92 µM; nearly all actives have a fitted effect of over 50% in size. The gist of the method:
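Cells (CHO, stable ADRB2 overexpression) incubated 18-20hr at 37C; compounds added from DMSO; agonist mix (1nM isoproterenol, 100uM IBMX, 25uM Ro-20-1724) added; 0.5hr RT; d2-cAMP and anti-cAMP-cryptate added; 1hr RT; 665/615 nm read.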

Unmarked numbers belong to inactive results. Records with an inconclusive call do not appear. Activity calls are given as the source filed them. Unless noted, the call rests on the fitted dose curve.

KiSS-1 receptor (Homo sapiens), sequence (Q969F8 whole entry, looked up): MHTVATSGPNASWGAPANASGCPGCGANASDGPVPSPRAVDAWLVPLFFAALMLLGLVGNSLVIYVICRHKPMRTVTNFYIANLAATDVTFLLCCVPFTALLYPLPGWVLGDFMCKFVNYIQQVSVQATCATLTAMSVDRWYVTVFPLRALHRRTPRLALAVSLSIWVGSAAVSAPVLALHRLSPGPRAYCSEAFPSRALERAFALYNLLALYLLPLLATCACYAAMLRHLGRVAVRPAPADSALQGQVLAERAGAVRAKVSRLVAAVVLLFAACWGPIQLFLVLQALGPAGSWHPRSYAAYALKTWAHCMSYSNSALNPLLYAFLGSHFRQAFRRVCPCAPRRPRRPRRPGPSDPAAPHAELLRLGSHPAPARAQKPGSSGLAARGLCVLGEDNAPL
D(2) dopamine receptor (Homo sapiens), sequence (P14416 whole entry, looked up): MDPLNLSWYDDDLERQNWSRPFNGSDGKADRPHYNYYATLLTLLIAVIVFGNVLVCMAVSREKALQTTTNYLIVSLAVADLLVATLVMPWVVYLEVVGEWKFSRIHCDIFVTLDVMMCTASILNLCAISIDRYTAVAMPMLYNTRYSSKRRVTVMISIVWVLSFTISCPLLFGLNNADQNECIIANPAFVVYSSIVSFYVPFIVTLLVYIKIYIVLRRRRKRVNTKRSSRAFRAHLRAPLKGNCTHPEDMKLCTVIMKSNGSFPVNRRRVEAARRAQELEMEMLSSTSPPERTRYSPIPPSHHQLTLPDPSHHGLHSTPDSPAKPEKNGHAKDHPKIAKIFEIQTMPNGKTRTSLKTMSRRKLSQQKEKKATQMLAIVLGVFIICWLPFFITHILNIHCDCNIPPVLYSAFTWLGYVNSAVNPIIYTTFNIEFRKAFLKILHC
5-hydroxytryptamine receptor 2A (Homo sapiens), sequence (P28223 whole entry, looked up): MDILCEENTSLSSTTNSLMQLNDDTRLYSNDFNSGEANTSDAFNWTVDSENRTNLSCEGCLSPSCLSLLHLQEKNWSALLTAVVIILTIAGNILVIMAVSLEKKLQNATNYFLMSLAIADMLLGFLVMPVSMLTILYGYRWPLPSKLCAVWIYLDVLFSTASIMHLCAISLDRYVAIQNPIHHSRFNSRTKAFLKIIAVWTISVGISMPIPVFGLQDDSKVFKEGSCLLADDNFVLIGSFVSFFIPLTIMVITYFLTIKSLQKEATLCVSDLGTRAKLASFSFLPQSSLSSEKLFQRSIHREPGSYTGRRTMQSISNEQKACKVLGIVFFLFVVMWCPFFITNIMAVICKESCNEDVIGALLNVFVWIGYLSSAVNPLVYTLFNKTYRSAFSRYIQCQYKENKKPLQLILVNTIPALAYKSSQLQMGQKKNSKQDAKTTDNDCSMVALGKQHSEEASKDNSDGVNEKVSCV

With `COC(=O)C(C)O` (stereo not given), the Potency entry in assay [1], in assay [2], in assay [3], in [6], in assay [7] and in assay [8] was “inactive” each time. For the same compound, the Potency result in assay [9], in assay [10], in assay [11], in assay [12], in [13] and in assay [14] was “inactive” throughout. The Potency result in [15], in assay [16], in assay [17], in assay [18] and in assay [19] was “inactive” throughout. Also, the result in assay [4] and in assay [5] was inactive.

Consider `Nc1ccc(S(=O)(=O)O)cc1`, for which the Potency result in assay [1], in assay [2], in [3], in assay [6], in assay [7] and in [8] was “inactive” each time. In addition, the Potency entry in assay [9], in [10], in assay [11], in [12], in assay [13] and in assay [14] was “inactive” throughout. Besides, the Potency result in assay [15], in assay [16], in assay [20], in assay [18] and in assay [19] was “inactive” each time. The result in assay [4] and in assay [5] was inactive.

As for `C=CC(C)C#N` (stereo not given), the Potency entry in assay [1], in assay [2], in assay [3], in assay [6], in assay [7] and in assay [8] was “inactive” throughout. The Potency entry in assay [9], in assay [10], in assay [11], in assay [12], in assay [13] and in [14] was “inactive” each time. The Potency result in assay [16], in assay [20] and in assay [19] was “inactive” each time. The result in assay [4] and in [5] was inactive.

With `COC(=O)/C=C\C(=O)O`, the Potency result in assay [1], in [2], in assay [3], in assay [6], in [7] and in assay [8] was “inactive” throughout. The Potency entry in assay [9], in assay [10], in assay [11], in assay [12], in assay [13] and in assay [14] was “inactive” in each case. The Potency entry in [15], in [16], in assay [20], in assay [18] and in [19] was “inactive” each time. The outcome in [4] and in [5] was inactive.

Consider `COC(=O)c1cccc(Cl)c1`, for which the Potency result in assay [1], in assay [2], in assay [3], in assay [6], in [7] and in [8] was “inactive” each time. For the same compound, the Potency result in assay [9], in assay [10], in assay [11], in assay [13], in assay [14] and in assay [15] was “inactive” each time. Further, the Potency result in [16], in assay [20], in assay [18] and in [19] was “inactive” in each case. The result in assay [4] and in assay [5] was inactive. Further, the Potency in assay [12] is 21.6 µM (active).

For the compound `COc1cc2c(cc1N)oc1ccccc12`, the Potency entry in [1], in assay [3], in assay [6], in [7], in [9] and in [10] was “inactive” in each case. In addition, the Potency entry in assay [11], in assay [12], in assay [13], in assay [14], in assay [15] and in [16] was “inactive” each time. The Potency entry in assay [18] and in [19] was “inactive” each time. For the same compound, the Potency was 62.4 µM (active) in assay [2] and 33.1 µM (active) in assay [8]. The outcome in assay [4] and in [5] was inactive.

With `CCCCCCCCCCCBr`, the Potency entry in assay [1], in [2], in assay [3], in assay [6], in [7] and in assay [8] was “inactive” each time. Further, the Potency result in assay [9], in assay [10], in assay [11], in assay [12], in [13] and in [14] was “inactive” throughout. The Potency result in assay [15], in assay [16], in assay [20], in [18] and in assay [19] was “inactive” each time. Moreover, the result in [4] and in assay [5] was inactive.

These data come from PubChem BioAssay (Tox21).
